In PubChem BioAssay (EPA / NIEHS):
Several values for one entry are separate records, joined by “and”; a condition that tells them apart may be missing. Equal entries are not always repeated. Some compounds were tested as several samples or in several runs, with calls that do not always agree. Activity calls are given as the source filed them. The calls were made as follows: active = hit-call score of the fitted dose curve at least 0.9, where 1 is the maximum; inactive = score below 0.9.

read-out: Tissue Factor, F3 (gene 2152); assay: BSK_LPS_TissueFactor: BioMAP Diversity Plus: LPS Assay for Tissue Factor Biomarker Activity (AID 2283084); settings: primary human HUVEC with PBMC; actives raise or lower the signal
Protocol: BSK_LPS is a cell-based, multiplexed-readout assay that uses umbilical vein endothelium and peripheral blood mononuclear cells, a human vascular primary cell co-culture, with measurements taken at 24 hours after chemical dosing in a 96-well plate.BSK_LPS_TissueFactor is an assay component measured in the BSK_LPS assay. It measures CD142 Tissue Factor antibody related to regulation of gene expression using ELISA technology.Data from the assay component BSK_LPS_TissueFactor was analyzed into 1 assay endpoint. This assay endpoint, BSK_LPS_TissueFactor, was analyzed with bidirectional fitting relative to DMSO as the negative control and baseline of activity. Using a type of binding reporter, gain or loss-of-signal activity can be used to understand changes in the signaling as they relate to the gene F3. Furthermore, this assay endpoint can be referred to as a primary readout, because this assay has produced multiple assay endpoints where this one serves a signaling function. To generalize the intended target to other relatable targets, this assay endpoint is annotated to the cytokine intended target family, where the subfamily is coagulation factor.
The levels of cell surface (or secreted, indicated by the prefix "s") biomarker endpoints were measured by ELISA. Overt cytotoxicity to cells in confluent adherent cultures (all systems other than the BT system) was assessed by measuring total protein levels using sulforhodamine B (SRB) staining in parallel cultures at the time of biomarker measurements, indicated as SRB endpoints. For proliferation assays for adherent cell types, individual cell types are cultured at sub-confluence and relative cell numbers quantified by SRB staining at time points optimized for each system (48 h: 3C and CASM3C systems; 72 h: BT and HDF3CGF systems; 96 h: SAg system). SRB was performed by staining cells with 0.1% SRB after fixation with 10% TCA and reading wells at 560 nm.Viability and proliferation of PBMC (T cells) was quantified by Alamar Blue reduction for the SAg and BT systems. For PBMC viability (referred to as PBMC Cytotoxicity within the assay endpoint names), cells were plated (75,000/well in a 96-well plate) and then chemical samples added for 1 h before addition of activators, SEB and TSST-1 (20 ng/mL final concentration each). Cells were incubated for 90 h. Then, Alamar Blue (20 uL/well) (Invitrogen, Cat DAL1100) was added for 6 h, and the plates were read with a fluorescence microplate reader at 546/580 nm (excitation/emission). For PBMC proliferation, cells were plated and activated as above but incubated for only 16 h prior to addition of Alamar Blue. Plates were read after 6 h.

AC50, active:
CCOC(=O)c1ccccc1C(=C1C=C(Br)C(=O)C(Br)=C1)c1cc(Br)c(O)c(Br)c1 18.2 µM and 12.6 µM
c1ccc2c(c1)ccc1ncccc12 6.01 µM
CCCCC/C=C\C/C=C\CCCCCCCC(=O)OC 20 µM
C#CC1(O)CC[C@H]2[C@@H]3CCC4=CCCC[C@@H]4[C@H]3CC[C@@]21C (some centres not stated) 31.2 µM
COCc1c(C(C)C)nc(C(C)C)c(/C=C/[C@@H](O)C[C@@H](O)CC(=O)O)c1-c1ccc(F)cc1 0.00778 µM
c1ccc2c(c1)ccc1cc3c(ccc4ccccc43)cc12 0.0342 µM
O=C(Cl)c1cc(C(=O)Cl)cc(C(=O)Cl)c1 33 µM
C=CC(=O)OCC(Br)CBr (configuration not stated) 16.7 µM
C/C=C\C/C=C/CCCCCCCCOC(C)=O 30.4 µM
CCCCCCCCCCCCCCCC[N+](C)(C)CC 2.36 µM
Nc1ccc(N)c(Cl)c1 3.97 µM and 3.44 µM

outcome, inactive:
CCOc1nc(F)cc2nc(S(=O)(=O)Nc3c(Cl)cccc3C(=O)OC)nn12
C=CCOCC(O)CCl (configuration not stated)
CC(C)(c1cc(Br)c(OCCO)c(Br)c1)c1cc(Br)c(OCCO)c(Br)c1
O=C(Nc1ccccc1SSc1ccccc1NC(=O)c1ccccc1)c1ccccc1
CO[Si](OC)(OC)c1ccccc1
O=c1c2ccccc2oc2ccccc12
CC(C)C(=O)C(C)C
C=CCOc1c(Br)cc(Br)cc1Br
O=Nc1ccc(O)cc1
CN1C(=O)N(C)C(O)C1O (configuration not stated)
CCO[Si](C)(OCC)OCC
c1ccc2c(c1)ccc1cc3c(ccc4ccccc43)cc12
CCO[Si](CCCN=C=O)(OCC)OCC
CCCCC(CC)COC(=O)c1ccccc1O (configuration not stated)
N#[N+]c1ccc2c(S(=O)(=O)[O-])cccc2c1O
CCCCC(CC)COCC1CO1 (configuration not stated)
O=C(c1ccc(O)cc1)c1ccc(O)cc1O
S=C(NC1CCCCC1)NC1CCCCC1
C=C[Si](OC(C)=O)(OC(C)=O)OC(C)=O
CC1OC1C1CCC2(C)OC2C1 (configuration not stated)
O=C1CCCN1CCO
CCCCCCCCc1ccc(Nc2ccc(CCCCCCCC)cc2)cc1
CCCCNc1ccc(NCCCC)c2c1C(=O)c1ccccc1C2=O
c1ccc(-c2ccccn2)nc1
COc1ccc2nc(N)sc2c1
C=CC=CC=CCCCCC
